32 compounds from PubChem BioAssay (NCI) can be followed below.

This assay relates to HL-60(TB) leukemia. As to the kind of experiment: NCI-60 one-dose screen, 48 h (100 = growth as untreated, 0 = no growth, -100 = all killed). The settings on record: 10 µM unless noted.

Compounds without any hit were thinned out: in the full panel of roughly 83,000, 20% have a hit.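 Cell lines were cultured in 96-well plates, exposed to a single compound concentration, and assessed for percent growth 48 hours later.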 The source made the active and inactive calls. How the source made its calls: active means growth percent below 10; inactive means the rest.

`COc1ccc(/C=C/C(=O)Nc2ccc(-c3nc4ccc(OC)cc4s3)cc2)cc1`: the growth was 99.3% (inactive).

Consider `COc1ccc2c(c1)c(CC(=O)NCCOCCOCC(=O)Nc1ccc(OC)c(C(N)=O)c1O)c(C)n2C(=O)c1ccc(Cl)cc1`, for which the growth is 107% (inactive).

As for `Oc1ccc(Nc2nccc(-c3ccc4ccccc4c3)n2)cc1`, the growth is 7.93% (active).

For `COc1ccc2nc(-c3ccc(-c4noc(-c5ccc(Cl)cc5)n4)cc3)[nH]c2c1`, the growth is 104% (inactive).

On to `Cc1cccc(C)c1NCc1nc(-c2ccccc2)n[nH]1`, for which the growth was 90.7% (inactive).

Turning to `Cc1c(CC(=O)Nc2ccccc2)nnn1-c1ccccc1`, the growth is 99.3% (inactive).

Regarding `Cc1ccc(C2CCCCC2)cc1Br`, the growth was 97% (inactive).

Regarding `CCc1c(Cl)nc(N)nc1Nc1ccc(C)c(C)c1`, the growth was 88.1% (inactive).

Regarding `CC(C)CNCC(=O)Nc1ccc(Cc2ccc(NC(=O)CNCC(C)C)cc2)cc1`, the growth was 38% (inactive).

On to `Cc1nc2sc(C(=O)Nc3cccc(Br)c3)c(N)c2cc1C(O)c1ccccc1` (configuration not stated), for which the growth is -27.4% (active).

Regarding `CCOC(=O)C1CCN(S(=O)(=O)/N=C2/NC(=O)NC2=C(Cl)Cl)CC1`, the growth was -45.9% (active).

Regarding `C=C(C)[C@@H]1CC[C@]2(C)CC[C@]3(C)[C@H](CC[C@@H]4[C@@]5(C)CCCNC(C)(C)[C@@H]5CC[C@]43C)[C@@H]12`, the growth was 35.7% (inactive).

For `Nc1nc(Nc2ccc([N+](=O)[O-])cc2O)nc(C(Cl)(Cl)Cl)n1`, the growth was 6.38% (active).

With `c1ccc(-c2oc(-c3ccccc3)c3ccccc23)cc1`, the growth is 109% (inactive).

Take `COc1cc(/C=C/C(=O)c2ccc(Nc3nc(Nc4ccccc4)nc(Nc4ccc(Cl)cc4)n3)cc2)cc(OC)c1OC`: the growth is 64.5% (inactive).

Take `COCCOc1cc2ncnc(N3CCN(c4ncc(S(=O)(=O)N5CCCCC5)cn4)CC3)c2cc1OCCOC`: the growth was 100% (inactive).

Take `O=C(O)CCCC(=O)O`: the growth was 99% (inactive).

Take `CC1=C([Se]CC(OC(=O)[C@@H](CO)NC(=O)OC(C)(C)C)C(=O)NC(C)(C)C)C(=O)c2ccccc2C1=O` (some centres not stated): the growth was -36.2% (active).

`COc1ccc(-c2c[nH]c(C(=O)O)c2-c2cc(OC)c3c(c2OC)OCO3)cc1`: the growth is 105% (inactive).

In the case of `Cc1ccc(O)c(NC(=O)c2ccc(CNc3ccnc(C(F)(F)F)c3)cc2)c1`, the growth is 9.24% (active).

Take `C#CC#CC#CC#CC#CC#CC#CC#CCC1OCC(COC(=O)O[C@@H](C(=O)O[C@H]2C[C@@]3(O)[C@@H](OC(=O)c4ccccc4)[C@@H]4[C@]5(OC(C)=O)CO[C@@H]5C[C@H](O)[C@@]4(C)C(=O)[C@H](OC(C)=O)C(=C2C)C3(C)C)[C@@H](NC(=O)c2ccccc2)c2ccccc2)O1` (some centres not stated): the growth was 5.04% (active).

On to `O=C(/C=C/c1ccccc1)n1c(-c2ccccc2)nc2ccccc21`, for which the growth is 101% (inactive).

Consider `c1cc(-c2ccc3c(c2)OCO3)n2nccc2n1`, for which the growth is 98.4% (inactive).

As to `COc1ccc(-c2csc(NC(=O)CSc3nc(C)c(-c4ccccc4)n3Nc3ccccc3)n2)cc1`, the growth was 50.3% (inactive).

For `CC(O)/C=C/C=C/C(O)CC/C=C/C(=O)NCC(C)(C)O` (configuration not stated), the growth was 81.1% (inactive).

Consider `Cc1cccc(NC2=C(Cl)C(=O)c3nc(C)ccc3C2=O)c1`, for which the growth was -14.9% (active).

Regarding `COc1ccc(-c2nc3sccn3c2-c2ccnc(NCCCNS(=O)(=O)c3ccc(C)cc3)n2)cc1`, the growth is 0.661% (active).

In the case of `COc1ccc(/C=C\c2cc(OC)c(OC)c(OC)c2)cc1OCC(=O)Nc1ccc2nc(C)sc2c1`, the growth was -5.19% (active).

For `O=S(=O)(O)CC(O)CN1CCN(CCO)CC1` (configuration not stated), the growth is 96% (inactive).

In the case of `COc1cccc(-c2nn(-c3ccccc3)cc2-c2ccnc(NCCNS(=O)(=O)c3ccccc3)c2)c1`, the growth was 8.92% (active).

On to `CN(C)c1ccc(/C=N/NC(=O)c2ccccc2Nc2cccc(C(F)(F)F)c2)cc1`, for which the growth is 92.1% (inactive).

With `O=C1NC(=S)N[C@H]1CC(=O)n1cnc2ccccc21`, the growth was 109% (inactive).
